# According to article PMC7862700, “An all-to-all approach to the identification of sequence-specific readers for epigenetic DNA modifications on cytosine”:
# Assays:
# Assay in all cases: DAPPL (digital affinity profiling via proximity ligation, sequencing); 10 mM Tris-HCl pH 7.5, 50 mM NaCl, 1 mM DTT, 4% glycerol, room temperature, 30 min; GST-TFs on glutathione beads, 16-mer random dsDNA library, 0.1% formaldehyde crosslink after washing; high values mean tight binding
# [1] = target: T1, FEV (Homo sapiens, UniProt Q99581 1-238); conditions: protein: recombinant; tags: N-terminal GST; dsDNA, one strand shown
# T1 sequence: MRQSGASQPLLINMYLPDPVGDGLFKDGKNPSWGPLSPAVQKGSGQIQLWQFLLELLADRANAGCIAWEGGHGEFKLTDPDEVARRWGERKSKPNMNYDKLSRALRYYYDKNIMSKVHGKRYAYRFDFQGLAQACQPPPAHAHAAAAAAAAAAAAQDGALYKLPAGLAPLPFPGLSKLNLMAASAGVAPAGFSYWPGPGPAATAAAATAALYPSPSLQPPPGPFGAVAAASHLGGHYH
# Method in brief: (§1)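 Binding signal is each hexamer's read frequency for a factor divided by its frequency in the tag-only sample. The factors were GST-fused human transcription factors from yeast, captured on glutathione beads, DNA-barcoded and pooled with that sample. Pools were incubated with 200 nmole of a random double-stranded 16-mer DNA library in Tris/NaCl/DTT/glycerol buffer at room temperature for 30 min, then washed, crosslinked with 0.1% formaldehyde, proximity-ligated with BsaI/T4 ligase (1 h, 37 °C), PCR-amplified and sequenced on an Illumina NextSeq500.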
# [2] = target: ETV5 (Homo sapiens, UniProt P41161 1-510); conditions: protein: recombinant; tags: N-terminal GST; dsDNA, one strand shown
# Sequence of ETV5 (P41161 whole entry): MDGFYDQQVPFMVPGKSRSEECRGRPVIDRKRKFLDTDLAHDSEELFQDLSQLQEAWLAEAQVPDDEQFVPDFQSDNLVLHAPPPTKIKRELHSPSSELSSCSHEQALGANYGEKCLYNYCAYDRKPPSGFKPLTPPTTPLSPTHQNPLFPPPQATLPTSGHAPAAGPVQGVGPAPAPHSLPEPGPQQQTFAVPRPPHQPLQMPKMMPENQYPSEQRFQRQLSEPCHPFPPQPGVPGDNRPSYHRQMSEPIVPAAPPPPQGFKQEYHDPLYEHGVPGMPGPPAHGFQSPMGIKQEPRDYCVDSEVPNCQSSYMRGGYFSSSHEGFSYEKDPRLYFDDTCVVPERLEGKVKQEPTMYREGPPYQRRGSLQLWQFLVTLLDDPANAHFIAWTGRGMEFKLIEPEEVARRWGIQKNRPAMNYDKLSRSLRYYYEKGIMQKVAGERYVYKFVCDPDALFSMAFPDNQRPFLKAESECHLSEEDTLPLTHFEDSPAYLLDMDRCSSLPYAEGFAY
# Method in brief: as §1
# [3] = target: HSF1 (Homo sapiens, UniProt Q00613 1-529); conditions: protein: recombinant; tags: N-terminal GST; chain copies: 3; dsDNA, one strand shown
# Sequence of HSF1 (Q00613 whole entry): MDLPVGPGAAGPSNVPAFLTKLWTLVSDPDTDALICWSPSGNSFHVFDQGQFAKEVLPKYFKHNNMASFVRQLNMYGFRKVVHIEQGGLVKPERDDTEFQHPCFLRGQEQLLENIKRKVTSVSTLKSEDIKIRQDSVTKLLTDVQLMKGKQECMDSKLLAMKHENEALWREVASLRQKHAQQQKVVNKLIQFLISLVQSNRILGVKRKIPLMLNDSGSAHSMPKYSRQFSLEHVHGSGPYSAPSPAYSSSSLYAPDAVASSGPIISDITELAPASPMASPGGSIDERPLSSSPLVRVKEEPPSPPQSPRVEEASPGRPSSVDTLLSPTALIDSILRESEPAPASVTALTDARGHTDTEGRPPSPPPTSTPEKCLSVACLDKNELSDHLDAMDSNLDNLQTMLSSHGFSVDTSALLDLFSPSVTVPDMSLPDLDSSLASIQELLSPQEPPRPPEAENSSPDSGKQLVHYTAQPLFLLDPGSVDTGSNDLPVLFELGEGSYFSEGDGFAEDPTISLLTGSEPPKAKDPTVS
# Method in brief: as §1
# [4] = target: T2, SPIC (Homo sapiens, UniProt Q8N5J4 1-248); conditions: protein: recombinant; tags: N-terminal GST; dsDNA, one strand shown
# T2 sequence: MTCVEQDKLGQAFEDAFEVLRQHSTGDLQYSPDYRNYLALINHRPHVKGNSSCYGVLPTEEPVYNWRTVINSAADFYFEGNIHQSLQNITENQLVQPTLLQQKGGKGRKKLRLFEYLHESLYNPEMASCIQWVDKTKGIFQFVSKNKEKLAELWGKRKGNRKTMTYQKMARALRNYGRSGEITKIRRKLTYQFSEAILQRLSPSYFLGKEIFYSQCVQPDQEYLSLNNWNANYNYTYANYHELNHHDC
# Method in brief: as §1
# [5] = target: ELF4 (Homo sapiens, UniProt Q99607 1-663); conditions: protein: recombinant; tags: N-terminal GST; dsDNA, one strand shown
# Sequence of ELF4 (Q99607 whole entry): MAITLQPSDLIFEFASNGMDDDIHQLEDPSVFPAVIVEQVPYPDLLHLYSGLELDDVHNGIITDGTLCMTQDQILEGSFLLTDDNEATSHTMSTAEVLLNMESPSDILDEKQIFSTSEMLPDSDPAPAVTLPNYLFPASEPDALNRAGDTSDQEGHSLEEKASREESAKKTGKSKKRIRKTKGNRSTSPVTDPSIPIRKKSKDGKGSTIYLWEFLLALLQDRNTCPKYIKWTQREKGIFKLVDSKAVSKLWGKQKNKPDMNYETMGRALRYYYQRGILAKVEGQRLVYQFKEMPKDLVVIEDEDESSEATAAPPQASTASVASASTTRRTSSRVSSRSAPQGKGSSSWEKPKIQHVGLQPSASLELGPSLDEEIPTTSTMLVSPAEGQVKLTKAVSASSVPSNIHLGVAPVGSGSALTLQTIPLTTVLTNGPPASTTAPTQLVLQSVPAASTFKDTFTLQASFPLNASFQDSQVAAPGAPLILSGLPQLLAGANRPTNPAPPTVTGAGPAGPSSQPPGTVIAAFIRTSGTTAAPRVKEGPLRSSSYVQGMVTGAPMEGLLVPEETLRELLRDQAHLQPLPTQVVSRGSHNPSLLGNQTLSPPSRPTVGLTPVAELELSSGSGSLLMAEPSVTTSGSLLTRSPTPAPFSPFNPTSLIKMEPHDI
# Method in brief: as §1
# [6] = target: T3, ELK4 (Homo sapiens, UniProt P28324-2 1-405); conditions: protein: recombinant; tags: N-terminal GST; dsDNA, one strand shown
# T3 sequence: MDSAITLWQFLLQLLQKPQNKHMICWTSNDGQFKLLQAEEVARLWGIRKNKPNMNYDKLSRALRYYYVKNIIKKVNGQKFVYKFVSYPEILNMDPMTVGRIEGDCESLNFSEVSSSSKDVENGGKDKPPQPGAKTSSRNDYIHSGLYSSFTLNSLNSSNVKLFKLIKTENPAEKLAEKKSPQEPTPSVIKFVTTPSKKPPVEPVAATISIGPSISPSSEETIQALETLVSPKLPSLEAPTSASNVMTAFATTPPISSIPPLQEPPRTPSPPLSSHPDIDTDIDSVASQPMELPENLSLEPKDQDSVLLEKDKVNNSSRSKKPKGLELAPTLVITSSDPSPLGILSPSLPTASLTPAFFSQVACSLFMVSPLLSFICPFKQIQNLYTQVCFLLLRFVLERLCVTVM
# Method in brief: as §1
# [7] = target: T4, ETV2 (Homo sapiens, UniProt O00321 1-342); conditions: protein: recombinant; tags: N-terminal GST; dsDNA, one strand shown
# T4 sequence: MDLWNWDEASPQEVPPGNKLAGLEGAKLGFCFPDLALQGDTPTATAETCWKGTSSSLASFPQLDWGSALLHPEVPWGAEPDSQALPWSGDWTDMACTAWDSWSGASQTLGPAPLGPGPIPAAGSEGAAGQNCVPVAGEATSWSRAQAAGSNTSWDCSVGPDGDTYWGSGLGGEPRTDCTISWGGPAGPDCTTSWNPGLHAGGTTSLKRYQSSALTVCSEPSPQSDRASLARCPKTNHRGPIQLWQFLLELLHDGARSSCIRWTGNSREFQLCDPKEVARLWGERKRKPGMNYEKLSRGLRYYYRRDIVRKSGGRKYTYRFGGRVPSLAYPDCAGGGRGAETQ
# Method in brief: as §1
# [8] = target: T5, ELF3 (Homo sapiens, UniProt P78545 1-371); conditions: protein: recombinant; tags: N-terminal GST; dsDNA, one strand shown
# T5 sequence: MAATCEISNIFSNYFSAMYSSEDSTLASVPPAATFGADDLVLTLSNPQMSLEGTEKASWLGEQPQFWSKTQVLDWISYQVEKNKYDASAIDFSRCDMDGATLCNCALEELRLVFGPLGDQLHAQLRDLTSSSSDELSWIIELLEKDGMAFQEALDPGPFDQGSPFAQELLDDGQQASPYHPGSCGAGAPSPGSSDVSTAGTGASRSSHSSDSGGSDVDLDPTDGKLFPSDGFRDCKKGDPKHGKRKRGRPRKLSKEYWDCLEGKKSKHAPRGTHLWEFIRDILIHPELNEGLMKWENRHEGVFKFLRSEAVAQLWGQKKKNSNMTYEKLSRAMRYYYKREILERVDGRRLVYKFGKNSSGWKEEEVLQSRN
# Method in brief: as §1
# [9] = target: CRX (Homo sapiens, UniProt O43186 1-299); conditions: protein: recombinant; tags: N-terminal GST; dsDNA, one strand shown
# Sequence of CRX (O43186 whole entry): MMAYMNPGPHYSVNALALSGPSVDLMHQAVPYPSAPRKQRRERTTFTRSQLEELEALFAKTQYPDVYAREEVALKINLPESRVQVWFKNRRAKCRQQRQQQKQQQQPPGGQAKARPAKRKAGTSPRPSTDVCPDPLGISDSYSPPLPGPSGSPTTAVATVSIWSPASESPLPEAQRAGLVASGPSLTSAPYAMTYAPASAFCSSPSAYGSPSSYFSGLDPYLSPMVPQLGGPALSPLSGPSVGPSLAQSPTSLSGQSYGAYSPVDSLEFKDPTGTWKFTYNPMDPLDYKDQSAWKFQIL
# Method in brief: as §1
# [10] = target: ETV1 (Homo sapiens, UniProt P50549 1-477); conditions: protein: recombinant; tags: N-terminal GST; dsDNA, one strand shown
# Sequence of ETV1 (P50549 whole entry): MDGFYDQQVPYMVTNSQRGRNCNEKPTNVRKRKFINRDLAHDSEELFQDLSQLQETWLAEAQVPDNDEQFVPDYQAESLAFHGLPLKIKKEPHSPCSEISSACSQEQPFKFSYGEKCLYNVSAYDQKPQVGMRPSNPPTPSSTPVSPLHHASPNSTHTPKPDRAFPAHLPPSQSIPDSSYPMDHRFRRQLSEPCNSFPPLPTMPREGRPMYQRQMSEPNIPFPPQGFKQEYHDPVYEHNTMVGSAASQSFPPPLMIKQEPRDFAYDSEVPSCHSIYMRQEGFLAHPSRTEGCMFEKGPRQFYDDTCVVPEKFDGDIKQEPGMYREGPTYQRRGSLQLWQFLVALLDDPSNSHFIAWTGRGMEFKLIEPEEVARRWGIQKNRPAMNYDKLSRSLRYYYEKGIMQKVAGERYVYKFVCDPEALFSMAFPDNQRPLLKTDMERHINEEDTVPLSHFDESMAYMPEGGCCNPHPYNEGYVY
# Method in brief: as §1
# [11] = target: T6, ERF (Homo sapiens, UniProt P50548 1-548); conditions: protein: recombinant; tags: N-terminal GST; dsDNA, one strand shown
# T6 sequence: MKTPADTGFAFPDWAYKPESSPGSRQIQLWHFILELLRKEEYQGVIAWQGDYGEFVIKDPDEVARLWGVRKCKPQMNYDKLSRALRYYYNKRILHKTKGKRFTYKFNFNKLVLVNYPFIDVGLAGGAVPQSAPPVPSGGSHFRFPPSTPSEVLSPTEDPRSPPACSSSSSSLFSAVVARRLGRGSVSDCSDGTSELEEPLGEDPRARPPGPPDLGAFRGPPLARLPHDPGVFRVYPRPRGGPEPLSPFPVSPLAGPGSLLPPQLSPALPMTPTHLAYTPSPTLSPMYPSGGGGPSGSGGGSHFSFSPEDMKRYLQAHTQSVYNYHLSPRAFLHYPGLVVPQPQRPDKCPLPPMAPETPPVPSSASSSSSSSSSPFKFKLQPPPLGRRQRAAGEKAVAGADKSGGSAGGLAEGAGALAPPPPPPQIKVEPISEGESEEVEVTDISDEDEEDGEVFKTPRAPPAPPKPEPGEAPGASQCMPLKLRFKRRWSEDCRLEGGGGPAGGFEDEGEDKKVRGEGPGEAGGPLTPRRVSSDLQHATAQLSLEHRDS
# Method in brief: as §1
# [12] = target: T7, ETV3L (Homo sapiens, UniProt Q6ZN32 1-361); conditions: protein: recombinant; tags: N-terminal GST; dsDNA, one strand shown
# T7 sequence: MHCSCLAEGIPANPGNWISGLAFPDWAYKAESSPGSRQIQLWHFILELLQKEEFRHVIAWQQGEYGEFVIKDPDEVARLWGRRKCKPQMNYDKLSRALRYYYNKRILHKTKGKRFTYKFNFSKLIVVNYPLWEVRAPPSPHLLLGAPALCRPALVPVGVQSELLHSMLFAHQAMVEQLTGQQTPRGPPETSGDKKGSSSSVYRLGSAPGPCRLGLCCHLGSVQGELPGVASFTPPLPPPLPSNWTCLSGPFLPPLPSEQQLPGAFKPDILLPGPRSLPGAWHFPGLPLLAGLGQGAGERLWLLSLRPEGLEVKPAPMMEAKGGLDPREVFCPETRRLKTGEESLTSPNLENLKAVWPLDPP
# Method in brief: as §1
# [13] = target: T8, ETS2 (Homo sapiens, UniProt P15036 1-469); conditions: protein: recombinant; tags: N-terminal GST; dsDNA, one strand shown
# T8 sequence: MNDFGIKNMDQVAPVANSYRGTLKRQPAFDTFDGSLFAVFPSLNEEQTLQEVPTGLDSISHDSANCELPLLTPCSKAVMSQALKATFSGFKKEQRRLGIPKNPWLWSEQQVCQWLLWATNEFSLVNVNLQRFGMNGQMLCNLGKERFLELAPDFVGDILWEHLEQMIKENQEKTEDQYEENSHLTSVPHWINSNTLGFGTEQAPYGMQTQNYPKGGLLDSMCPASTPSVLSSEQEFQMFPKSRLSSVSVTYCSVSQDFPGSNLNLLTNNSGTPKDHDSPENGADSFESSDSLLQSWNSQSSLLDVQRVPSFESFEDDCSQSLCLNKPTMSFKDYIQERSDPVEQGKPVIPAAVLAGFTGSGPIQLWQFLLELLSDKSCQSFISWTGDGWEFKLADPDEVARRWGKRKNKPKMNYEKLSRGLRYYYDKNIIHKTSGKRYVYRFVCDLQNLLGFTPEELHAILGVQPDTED
# Method in brief: as §1
# [14] = target: T9, SPDEF (Homo sapiens, UniProt O95238 1-335); conditions: protein: recombinant; tags: N-terminal GST; dsDNA, one strand shown
# T9 sequence: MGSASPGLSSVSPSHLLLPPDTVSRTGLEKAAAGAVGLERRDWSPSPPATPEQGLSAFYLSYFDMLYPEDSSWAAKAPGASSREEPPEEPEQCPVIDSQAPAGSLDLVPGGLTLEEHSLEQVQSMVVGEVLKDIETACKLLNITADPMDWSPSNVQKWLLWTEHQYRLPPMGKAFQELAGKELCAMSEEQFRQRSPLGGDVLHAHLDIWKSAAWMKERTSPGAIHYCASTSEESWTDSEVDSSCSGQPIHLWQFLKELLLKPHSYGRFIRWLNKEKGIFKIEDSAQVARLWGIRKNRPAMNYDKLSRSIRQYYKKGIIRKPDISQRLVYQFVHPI
# Method in brief: as §1
# [15] = target: T10, ETV7 (Homo sapiens, UniProt Q9Y603 1-341); conditions: protein: recombinant; tags: N-terminal GST; dsDNA, one strand shown
# T10 sequence: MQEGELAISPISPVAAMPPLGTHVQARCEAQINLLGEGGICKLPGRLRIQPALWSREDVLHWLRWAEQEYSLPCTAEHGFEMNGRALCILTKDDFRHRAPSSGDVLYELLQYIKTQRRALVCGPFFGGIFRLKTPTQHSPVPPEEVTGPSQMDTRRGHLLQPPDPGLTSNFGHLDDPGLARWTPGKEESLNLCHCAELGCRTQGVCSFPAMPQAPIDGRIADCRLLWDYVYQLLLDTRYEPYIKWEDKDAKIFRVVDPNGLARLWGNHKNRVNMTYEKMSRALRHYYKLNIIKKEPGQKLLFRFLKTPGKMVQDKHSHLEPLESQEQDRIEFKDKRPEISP
# Method in brief: as §1
# [16] = target: T11, ELF5 (Homo sapiens, UniProt Q9UKW6-2 1-255); conditions: protein: recombinant; tags: N-terminal GST; dsDNA, one strand shown
# T11 sequence: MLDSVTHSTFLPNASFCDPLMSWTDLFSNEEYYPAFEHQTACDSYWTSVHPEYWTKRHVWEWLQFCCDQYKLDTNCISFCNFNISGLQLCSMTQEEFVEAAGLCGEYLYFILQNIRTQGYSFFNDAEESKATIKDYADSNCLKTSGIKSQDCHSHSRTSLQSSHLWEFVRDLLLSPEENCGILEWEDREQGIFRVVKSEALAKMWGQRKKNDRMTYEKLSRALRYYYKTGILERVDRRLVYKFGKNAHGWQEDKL
# Method in brief: as §1
# [17] = target: T12, ETV3 (Homo sapiens, UniProt P41162-2 1-143); conditions: protein: recombinant; tags: N-terminal GST; dsDNA, one strand shown
# T12 sequence: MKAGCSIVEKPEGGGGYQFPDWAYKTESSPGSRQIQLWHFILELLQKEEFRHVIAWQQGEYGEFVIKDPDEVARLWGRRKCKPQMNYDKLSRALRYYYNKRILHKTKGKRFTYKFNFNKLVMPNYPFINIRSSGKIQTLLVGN
# Method in brief: as §1
# [18] = target: ETV6 (Homo sapiens, UniProt P41212 1-452); conditions: protein: recombinant; tags: N-terminal GST; dsDNA, one strand shown
# Sequence of ETV6 (P41212 whole entry): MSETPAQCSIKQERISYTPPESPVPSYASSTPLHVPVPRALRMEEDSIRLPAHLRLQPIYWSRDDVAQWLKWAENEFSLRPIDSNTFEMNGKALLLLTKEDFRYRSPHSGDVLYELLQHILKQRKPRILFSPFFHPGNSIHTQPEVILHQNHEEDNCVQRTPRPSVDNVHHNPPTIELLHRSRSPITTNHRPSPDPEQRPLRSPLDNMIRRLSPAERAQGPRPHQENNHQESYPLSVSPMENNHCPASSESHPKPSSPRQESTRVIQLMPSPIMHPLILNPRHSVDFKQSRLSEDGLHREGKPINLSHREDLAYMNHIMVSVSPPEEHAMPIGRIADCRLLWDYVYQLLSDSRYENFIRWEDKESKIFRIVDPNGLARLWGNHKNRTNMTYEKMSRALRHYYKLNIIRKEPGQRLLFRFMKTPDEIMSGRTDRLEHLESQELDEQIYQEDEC
# Method in brief: as §1
sequence,measurement,setting,value
ATATCG,binding signal,[1],"1.1 fold enrichment (6-mer frequency, TF over GST control)"
same,binding signal,[2],"1.16 fold enrichment (6-mer frequency, TF over GST control)"
same,binding signal,[3],"1.14 fold enrichment (6-mer frequency, TF over GST control)"
same,binding signal,[4],"1.07 fold enrichment (6-mer frequency, TF over GST control)"
same,binding signal,[5],"1.22 fold enrichment (6-mer frequency, TF over GST control)"
same,binding signal,[6],"1.21 fold enrichment (6-mer frequency, TF over GST control)"
same,binding signal,[7],"1.18 fold enrichment (6-mer frequency, TF over GST control)"
same,binding signal,[8],"1.02 fold enrichment (6-mer frequency, TF over GST control)"
same,binding signal,[9],"1.07 fold enrichment (6-mer frequency, TF over GST control)"
same,binding signal,[10],"1.22 fold enrichment (6-mer frequency, TF over GST control)"
same,binding signal,[11],"1.23 fold enrichment (6-mer frequency, TF over GST control)"
same,binding signal,[12],"1.23 fold enrichment (6-mer frequency, TF over GST control)"
same,binding signal,[13],"1.17 fold enrichment (6-mer frequency, TF over GST control)"
same,binding signal,[14],"1.26 fold enrichment (6-mer frequency, TF over GST control)"
same,binding signal,[15],"1.16 fold enrichment (6-mer frequency, TF over GST control)"
same,binding signal,[16],"1.1 fold enrichment (6-mer frequency, TF over GST control)"
same,binding signal,[17],"1.14 fold enrichment (6-mer frequency, TF over GST control)"
same,binding signal,[18],"1.09 fold enrichment (6-mer frequency, TF over GST control)"
